Records with an inconclusive call do not appear. Values without a mark were called inactive. The call rests on the fitted dose curve; in most records, active means well fitted activation curve with a large enough effect in the signal ratio in the repeat runs (not every such curve was filed as active); inconclusive means weak or mixed curves, or effect the other way; inactive means flat fitted curve, though single readings scatter; the % refers to the signal ratio.
Target: Bile acid receptor (Homo sapiens) (UniProt Q96RI1)
Test: qHTS assay to identify small molecule agonists of the farnesoid-X-receptor (FXR) signaling pathway (AID 743220)
Conditions: HEK293T FXR-UAS-bla, beta-lactamase FRET ratio, 16 h; series mostly up to 62.6 µM; activation: at the top concentration
Description: National Center for Advancing Translational Sciences [NCATS]
NIH Chemical Genomics Center [NCGC]
U.S. Environmental Protection Agency [EPA]
National Institutes of Environmental Health Sciences [NIEHS]
National Toxicology Program [NTP]
U.S. Food and Drug Administration [FDA]
The farnesoid-X-receptor (FXR), a nuclear hormone receptor, is highly expressed in liver, intestine, kidney and adrenal cortex. Natural ligands of FXR are the bile acids (Cholic acid, Chenodeoxy cholic acid etc). FXR is an important regulator of diverse metabolic pathways, including the bile acid homeostasis, lipid and glucose metabolisms. FXR regulates the expression of target genes by binding either as a monomer or as a heterodimer with the retinoid X receptor (RXR). Numerous studies have reported that FXR exerts protective function during cholestasis, diabetes, liver regeneration, and cancer. To identify compounds that activate FXR signaling, GeneBLAzer FXR-UAS-bla HEK 293T cell line (Invitrogen, Carlsbad, CA) containing a beta-lactamase reporter gene under the control of a UAS response element was used to screen the Tox21 10K compound library.
Tox21 Assay Protocol Summary:
FXR-bla cells were dispensed at 5000 cells/5uL/well in 1536-well black wall/clear bottom plates using a Multidrop Combi (Thermo Fisher Scientific, Waltham, MA) dispenser. After the assay plates were incubated at 37C and 5% CO2 for 5 h, 23 nL of compounds dissolved in DMSO, positive controls or DMSO only was transferred to the assay plate by a Pintool station (Kalypsys, San Diego, CA). The assay plates were incubated at 37C for 16 h. After 1 uL of LiveBLAzerTM B/G FRET substrate was added using a Bioraptr Flying Reagent Dispenser (FRD) workstation (Beckman Coulter, Indianapolis, IN), the plates were incubated at room temperature for 2 h, and fluorescence intensity was measured by an Envision plate reader (PerkinElmer, Shelton, CT).
On the % scale 0 is the no-effect control and ±100 the full control effect.

Chain of Bile acid receptor (Homo sapiens) (Q96RI1 whole entry, looked up): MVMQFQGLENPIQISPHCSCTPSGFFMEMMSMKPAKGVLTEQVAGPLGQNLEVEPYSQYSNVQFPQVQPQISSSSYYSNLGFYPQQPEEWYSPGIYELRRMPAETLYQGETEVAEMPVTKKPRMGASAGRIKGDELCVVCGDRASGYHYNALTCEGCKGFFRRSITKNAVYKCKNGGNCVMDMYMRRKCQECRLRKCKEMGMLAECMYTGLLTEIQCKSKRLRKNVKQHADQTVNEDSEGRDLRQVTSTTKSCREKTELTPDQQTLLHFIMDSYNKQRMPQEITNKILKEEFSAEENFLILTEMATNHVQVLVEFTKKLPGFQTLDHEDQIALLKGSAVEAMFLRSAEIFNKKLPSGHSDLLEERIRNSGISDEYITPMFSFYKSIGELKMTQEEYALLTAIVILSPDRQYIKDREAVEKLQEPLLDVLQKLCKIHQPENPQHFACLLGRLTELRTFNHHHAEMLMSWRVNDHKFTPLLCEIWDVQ

Row | SMILES | activation
1 | C[C@H]1COc2c(C3(N)CC3)c(F)cc3c(=O)c(C(=O)O)cn1c23 | 1.17%
2 | CC(=O)c1ccc(O)c(C(N)=O)c1 | 1.85%
3 | CCN(CC)CC(=O)Oc1ccc(NC(C)=O)cc1 | 4.04%
4 | C=CCCCCCCCCOC(C)=O | 1.77%
5 | CCCCc1ccc(Cl)cc1 | 0.093%
6 | COC(=O)c1cc(Cl)c(NC(C)=O)cc1OC | 4.64%
7 | COC(C)(C)CC(C)=O | -2.77%
8 | CC(=O)SCC(CC(=O)c1ccc(C)cc1)C(=O)O (stereo not given) | 3.15%
9 | CCC(C)(C)C | 0.713% [at 81.1 µM]
10 | Cc1cc(C)c(C)c(C)c1 | 0.47%
11 | COc1cc(OC)cc(OC)c1 | -2.32%
12 | CCCCCCCCCCCCCCBr | -0.0019% [at 81.1 µM]
13 | CCCCCCCCCCCC(C)=O | -1.51%
14 | CC(C)(C)OC(=O)c1ccccc1C(=O)O | -0.434%
15 | O=C(CCBr)N1CCN(C(=O)CCBr)CC1 | -0.44%
16 | CC/C=C\CCOC(=O)c1ccccc1 | 1.64%
17 | CCCCC(CC)CCC(CC(C)C)OS(=O)(=O)O (stereo not given) | 1.74%
18 | CCCCCCCCCCCBr | 0.306%
19 | CC(=O)Nc1ccc(S(=O)(=O)Nc2cc(C)on2)cc1 | 3.34%
20 | CC1(C)C(=O)C(C)(C)C1=O | -0.456%

Row | SMILES | activation
21 | O=C(O)COc1ccc2ccccc2c1 | -5.07%
22 | O=C1CCCc2c(O)cccc21 | -1.91%
23 | CC[N+](C)(CC)CC | 0.646%
24 | C=C(C)C(=O)OCCOC1CC2CC1C1C=CCC21 (stereo not given) | -2.01% [at 81.1 µM]
25 | CN(C)CCc1c[nH]c2ccc(C[C@H]3COC(=O)N3)cc12 | -3.29%
26 | Cc1ccc(OC(=O)CC(C)C)cc1 | 3.64%
27 | C/C=C/C(=O)CCCC | 2.62%
28 | C/C(Cl)=C/CCl | 0.383% [at 81.1 µM]
29 | CC(C)=CCC/C(C)=C\C#N | -0.413%
30 | c1coc(Cn2cccc2)c1 | -0.543%
31 | O=C(O)/C=C(\CC(=O)O)C(=O)O | 0.0083%
32 | CCCCCCC(O)CO (stereo not given) | 2.87%
33 | OCCC(F)(F)C(F)(F)C(F)(F)C(F)(F)C(F)(F)C(F)(F)F | 1.01%
34 | CC(=O)/C=C/C=C1/C2CCC(C2)C1(C)C (stereo not given) | 1.35%
35 | Cc1ccccc1C#N | -3.05%
36 | CCCC(C)C(O)CC (stereo not given) | -0.565%
37 | CCCc1ncc(C(=O)O)s1 | 1.2%
38 | CCNC(=O)C(C)OC(=O)Nc1ccccc1 (stereo not given) | -2.02%
39 | CCC(C)c1nccnc1OC (stereo not given) | 0.0594%
40 | COC(=O)N/N=C/c1c[n+]([O-])c2ccccc2[n+]1[O-] | -2.62%

— PubChem BioAssay (Tox21)
